A selection: hits, their analogues and other compounds. The true share with any hit is near 7.1%.
SW480 rerep: A quantitative high throughput screen for small molecules that induce DNA re-replication in SW480 colon adenocarcinoma cells. SW480 DNA re-replication, Hoechst DNA content imaging, 48 h. Potency, µM (titrated, usually from 46.1 µM), without a hit: at the highest dose re-replication activation, usual class: activators. 1.8% of 340,000 active. AID 624297, 2012; also: potency is read from the fitted curve at half-maximal effect; % of control where 0% means no effect; nearly all actives have a fitted effect of over 55% in size
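Hoechst fluorescence of nuclei (405 nm excitation, 500-530 nm emission) measured by plate-scanning imager after 48 hr compound exposure at 37 C; re-replication scored as increased number of nuclei with elevated intensity.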
S2 tox: Viability Counterscreen for Primary qHTS for Inhibitors of ATXN expression | S2 cells (HEK-293 line with an ATXN2-luciferase reporter) viability, CellTiter-Fluor protease fluorescence, 24 h | Potency, µM (series often up to 56.7 µM), usual class: cytotoxic | 0.49% of 400,000 active | AID 651635, 2014; also: potency is read from the fitted curve at half-maximal effect; nearly all actives have a fitted effect of over 40% in size
IL-1B inflam inh: qHTS for Inhibitors of Inflammasome Signaling: IL-1-beta AlphaLISA Primary Screen; activity change, % at 57.5 µM; THP-1 LPS/ATP IL-1B secretion, AlphaLISA, 16 h; stronger effect = lower value; AID 743279, 2014; 4.7% of 360,000 active; in the data active = activity change below about -50%; inconclusive = mostly about -30% to -49%; also: % is scaled to controls: 0 for no effect and ±100 for the full control effect
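THP-1 cells pretreated 1 hr with compounds (up to 57.5 uM final), then stimulated with LPS (250 ng/mL final) plus ATP (1.25 mM final); secreted IL-1B measured by AlphaLISA after 16 hr, decreased signal indicating inhibition.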
PINK1 expr mod: A Quantitative High throughput Screen to Identify Chemical Modulators of PINK1 Expression. 0.2% of 410,000 active. PINK1 immunofluorescence, high-content cytometry, 24 h. Potency, µM (series often up to 76.6 µM), for inactives: top-dose activation (PINK1 increase), hits mostly activators; active = well fitted activation curve with a large enough effect; inconclusive = small, poorly fitted or top-dose-only effect; cell line not stated here; also: potency is read from the fitted curve at half-maximal effect; % of control where 0% means no effect; nearly all actives have a fitted effect of over 65% in size
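PINK1 protein level read as immunofluorescence by microplate cytometer in a fixed, stained stable cell line after 24 h exposure to five compound concentrations, with CCCP as control.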
ATXN2 expr inh: Primary qHTS for Inhibitors of ATXN expression; HEK-293 ATXN2-luciferase reporter, luminescence, 24 h; Potency, µM (series often up to 57 µM), for the others: at the top dose activity change, negative = inhibition, hits mostly inhibitors; 0.72% of 360,000 active; also: potency is read from the fitted curve at half-maximal effect; % is scaled to controls: 0 for no effect and ±100 for the full control effect; nearly all actives have a fitted effect of over 55% in size
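ATXN2-luciferase reporter cells (luciferase flanked by upstream and downstream ATXN2 gene portions) were treated 24 h at 37 °C with compounds at up to 57 uM. SteadyGlo luminescence gave expression; GF-AFC fluorescence gave viability.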
MCF10A rerep: A quantitative high throughput screen for small molecules that induce DNA re-replication in MCF 10a normal breast cells. AID 624296, 2012. MCF 10A DNA re-replication, Hoechst nuclear intensity, 48 h. Potency, µM (highest dose often 46.1 µM), inactives show top-dose activity, positive = re-replication, most hits filed as activators. 2.9% of 350,000 active; also: potency is read from the fitted curve at half-maximal effect; % of control where 0% means no effect; nearly all actives have a fitted effect of over 50% in size
Starred values were filed as active, the others as inactive; i = inactive; ? = inconclusive; nt = not tested or not shown; [ ] = dose if it differs, or a comment. Unless noted, calls follow the shape of the dose curve; as a rule, active = well fitted curve in the direction sought with a large enough effect; inconclusive = small, poorly fitted or top-dose-only effect, or another doubt; inactive = no such curve, though single readings can be large; an effect the other way counts as inactive or inconclusive.

SMILES | SW480 rerep | S2 tox | IL-1B inflam inh | PINK1 expr mod | ATXN2 expr inh | MCF10A rerep
CCOc1cc(Br)c(C(=O)O)cc1OCC | -0.2% | i | -5.0 | 5.0%[38.3 µM] | 4.8% | -2.4%
O=C1/C(=C/c2cccc(O)c2)SC(=S)N1CC1CCCO1 (centres undefined) | ? | i | ? | 5.0% | 74.7% | -9.9%
NS(=O)(=O)c1ccc(NC(=O)/C=C/c2ccc(S(=O)(=O)NCc3ccco3)cc2)cc1 | -6.2% | i | -52.0* | -1.7% | -18.1% | -6.2%
COc1ccc(-c2onc(C)c2C)cc1S(=O)(=O)NCc1ccc(C)o1 | nt | nt | nt | 1.2% | nt | nt
COc1ccc(-c2coc3c(C(=O)NCc4ccco4)cccc23)c(C)c1 | nt | ? | -26.1 | 12.2% | ? | nt
N=c1c(C(=O)NCC2CCCO2)cc2c(=O)n3ccccc3nc2n1CCCO (centres undefined) | nt | nt | nt | -0.7% | -16.1% | nt
CC[C@H](C)[C@@H](CNC)NC[C@@H](Cc1ccc(O)cc1)NCC(C)(C)C | -1.0% | i | -14.1 | 0.3% | -6.7% | ?
Cc1ccccc1CNC(=O)c1ccc2nc(SCc3ccc(F)cc3)n(C)c2c1 | nt | i | nt | -1.0% | -4.2% | nt
Cc1ccc(CSC2=Nc3ccccc3C3=NC(CCC(=O)NCCc4ccccc4)C(=O)N23)cc1 (centres undefined) | nt | nt | nt | 0.0% | nt | nt
COc1cc2c(cc1N)-c1ccc(N)cc1C2=O | nt | ? | -63.6* | -1.5% | nt | nt
CN(C(=O)COC(=O)/C=C/c1ccc2ccccc2n1)c1c(N)n(Cc2ccccc2)c(=O)[nH]c1=O | 15.5% | i | -55.5* | 1.7% | -12.5% | ?
CC(=O)N1N=C(c2ccc(C)cc2)CC1c1cn(-c2ccccc2)nc1-c1cccs1 (centres undefined) | nt | i | nt | 10.8% | 9.4% | nt
COC(=O)c1cccc(NC(=O)Nc2ccc(Cl)cc2)c1 | -53.5% | i | nt | 6.3% | 0.0% | ?
Cc1ccc(N2CC(C)Cn3c2nc2c3c(=O)n(CC(=O)O)c(=O)n2C)cc1 (centres undefined) | nt | i | nt | 0.0% | 6.6% | nt
COCc1c(C(=O)OC)nnn1-c1ccc(C(F)(F)F)cc1[N+](=O)[O-] | -1.2% | i | -72.3* | -1.1% | 14.1% | -0.5%
O=[N+]([O-])CC(c1ccccc1)c1c[nH]c2ccccc12 (centres undefined) | 169.3% | ? | 4.8 | 4.0% | nt | 14.6µM*
Cc1ccc(CN2CCN(C3CCN(C(=O)c4ccc(C)cc4)CC3)C(=O)C2=O)cc1 | nt | i | nt | 1.6% | -3.6% | nt
COc1ccc(N2CCN(C(=O)CSc3nc(C)cs3)CC2)cc1 | 18.4µM* | i | -14.0 | -3.5% | -3.0% | -0.4%
CC(C)NC(=O)C1(C#N)C=C1c1ccccc1 (centres undefined) | nt | ? | -83.8* | 0.7% | ? | nt
Cn1c(-c2c(N)n(CCc3ccccc3)c3nc4ccccc4nc23)nc2ccccc21 | 8.2µM* | nt | -8.1 | 4.6%[38.3 µM] | -15.5% | ?
COc1ccc(S(=O)(=O)N2CCC3(CC2)OCCN3S(=O)(=O)c2c(C)cc(C)cc2C)cc1 | 3.7% | i | -4.9 | 2.4% | -2.1% | -1.9%
COc1ccc(CCNC(=O)CCc2cn(Cc3ccc(F)cc3)c3ccccc23)cc1OC | nt | nt | nt | 0.6% | nt | nt
CNC(=O)c1c(I)c(NC(C)=O)c(I)c(C(=O)O)c1I | nt | i | nt | nt | 11.5% | nt
O=c1c(NCCc2ccc(Cl)cc2)nccn1-c1ccccc1 | nt | i | nt | -0.4% | 12.5% | nt
CCCC(=O)NC(c1ccccc1Cl)c1c(O)ccc2ccccc12 (centres undefined) | ? | i | -26.4 | ? | -4.5% | 14.5%
SMILES | SW480 rerep | S2 tox | IL-1B inflam inh | PINK1 expr mod | ATXN2 expr inh | MCF10A rerep
COc1ccc(CCNC(=O)c2ccc3c(c2)CCN3S(=O)(=O)c2ccc(Cl)cc2)cc1 | nt | i | nt | -0.5% | -8.7% | nt
O=S(=O)(c1ccccc1)c1nc(-c2ccccc2)oc1N1CCN(c2cccc(Cl)c2)CC1 | nt | i | nt | 0.0% | -7.5% | nt
O=C(CCc1ccccc1)N(Cc1cccnc1)c1nc2c(F)cc(F)cc2s1 | nt | nt | nt | -0.3% | nt | nt
CCOC(=O)C1=C(CS(=O)(=O)c2ccc(F)c(C)c2)NC(=O)NC1c1ccccc1OC (centres undefined) | nt | ? | nt | 0.8% | -14.5% | nt
Nc1cc2c3ccccc3ccc2c2ccccc12 | 20.6µM* | ? | -4.8 | 0.7% | 39.0% | ?
COc1ccc(NC(=O)CSc2c3c(nc4ccccc24)CCCC3)c(OC)c1 | ? | nt | -104.7* | -5.7% | ? | 20.6µM*
COc1ccc(-c2csc(NC(=O)c3ccccc3S(C)(=O)=O)n2)cc1 | 1.4% | i | -95.2* | 2.2% | nt | -7.2%
Cc1c(C(=O)N/N=C/C(C)C)[nH]c2c([N+](=O)[O-])cccc12 | ? | i | 79.7 | 21.2% | -24.6% | 20.6µM*
COc1ccc(CN2CCCC(N3CCN(c4cccc(Cl)c4)CC3)C2)cc1OC (centres undefined) | -4.6% | nt | -10.7 | -0.6% | nt | -0.6%
COCCCn1c(N)c(-c2nc3ccccc3n2C)c2nc3ccccc3nc21 | ? | nt | ? | 1.4%[38.3 µM] | ? | 23.1µM*
Cc1cc(C)n(Cc2ccc(NC(=O)c3nn(C)cc3[N+](=O)[O-])cc2)n1 | 2.91µM* | i | -62.7* | -11.4%[38.3 µM] | 19.1% | 2.31µM*
COc1cc(SC)ccc1C(=O)Nc1ccc2c(c1)OCO2 | 1.7% | i | -63.1* | 0.2% | 82.8%[11.3 µM] | 21.0%
Cc1ccc(-n2ncc(C(=O)Nc3cc(Cl)cc(Cl)c3)c2C2CCNCC2)cc1C | 4.61µM* | ? | -19.0 | -0.7% | nt | ?
CC(C)c1nc2cc3ccccc3cc2[nH]1 | 20.6% | i | -53.1* | -1.2% | 17.1% | ?
O=C(COC(=O)CNC(=O)C1CCCCC1)NC1CCCC1 | nt | nt | nt | 2.2% | nt | nt
O=C1C=C(C#Cc2ccccc2)C[C@@H](c2ccc(F)cc2)C1 | nt | ? | -84.9* | 3.5% | ? | nt
COC(=O)c1cc(CNC(=O)c2cccc3ccccc23)cc(NC(=O)c2ccccc2OC)c1 | nt | ? | nt | 0.0% | nt | nt
CC(NC(=O)Cn1ncc(Cl)c(Cl)c1=O)C12CC3CC(CC(C3)C1)C2 (centres undefined) | 5.17µM* | 17.8µM* | -119.3* | -2.7% | ? | 3.66µM*
